# SMN2 splice enh – enhancers of SMN2 splice variant expression | actives 2.8% (n = 210,000) | HEK293 SMN2-luciferase splicing reporter, luminescence, 30-36 h | Potency, µM (top dose mostly 46.1 µM), for the others: at the top dose activity change, positive = activation, hits mostly activators; also: % of control where 0% means no effect; nearly all actives have a fitted effect of over 55% in size
#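 HEK293 cells carry an SMN2 […]–luciferase reporter in which exon 7 inclusion puts luciferase in frame. Cells were plated 10-12 h before compound addition, then incubated 30-36 h at 37C. ONE-Glo luminescence was read; sodium butyrate at 4.5 mM final served as control.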
# NPC1 prom act – activators of NPC1 promoter; Huh7 NPC1 promoter luciferase reporter, 24 h; Potency, µM (series often up to 9.22 µM), without a hit: top-dose activation, actives largely listed as activators; actives 2.4% (n = 320,000); also: % of control where 0% means no effect; nearly all actives have a fitted effect of over 60% in size
#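 Luminescence read-out of NPC1 promoter-driven luciferase in stably transfected Huh7 cells; compounds delivered in DMSO and left 24 h at 37C, 5% CO2, qHTS titration format.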
# ELG1 DNA repair – ELG1-dependent DNA repair inhibition | HEK293T ELG1-luciferase reporter, luminescence, 16 h; DNA damage induced by 5-fluorouridine | Potency, µM (series often up to 46.1 µM), for inactives: at the highest dose activity change, negative = inhibition, hits mostly inhibitors | actives 2.3% (n = 330,000) | AID 504467; also: % is scaled to controls: 0 for no effect and ±100 for the full control effect; nearly all actives have a fitted effect of over 55% in size
#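 5-Fluorouridine DNA damage + compound/DMSO, 2,000 cells/well, 16 h, 37 °C/5% CO2. ONE-Glo, 30 min RT, luminescence. Readout = decrease in reporter signal.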
# ELG1 genotoxic – genotoxicity induction in ELG1-luciferase HEK293T cells; Potency, µM (series often up to 46 µM), for inactives: at the top dose activity change, positive = activation, usual class: activators; actives 1.3% (n = 330,000); HEK293T ELG1-luciferase reporter, luminescence, 16 h; also: % of control where 0% means no effect; nearly all actives have a fitted effect of over 60% in size
#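 Cells (2,000/well) expressing the ELG1-luciferase fusion are dosed by pin tool and kept 16 hr at 37 °C, 5% CO2. Signal comes from ONE-Glo luciferase reagent after 30 min at room temperature.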
# Rab9 prom act – activates the Rab9 promoter; actives 2.8% (n = 320,000); AID 485297; Potency, µM (doses to about 9.22 µM), inactives show at the top dose activation, negative = inhibition, hits mostly activators; Huh7 Rab9 promoter-luciferase reporter, luminescence, 24 h; also: % of control where 0% means no effect; nearly all actives have a fitted effect of over 60% in size
#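 Cells were plated at 1500 per well in reduced-serum medium with 10% FBS and left 2 h. Compound in DMSO was then added for 24 h at 37 °C. Reporter signal was read by luminescence after 10 min with luciferase detection reagent.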
# FLuc modulator – inhibits or activates purified firefly luciferase, miR-21 counter-screen; purified FLuc, Km substrates, luminescence inhibition; Potency, µM (highest dose often 57.5 µM), for inactives: at the highest dose activity change, negative = inhibition, actives largely listed as inhibitors; actives 6.9% (n = 360,000); AID 588342;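 also: plate controls were vehicle for no effect and reference inhibitor for full effect; nearly all actives have a fitted effect of over 55% in size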
# Target sequence (P08659 whole entry, looked up): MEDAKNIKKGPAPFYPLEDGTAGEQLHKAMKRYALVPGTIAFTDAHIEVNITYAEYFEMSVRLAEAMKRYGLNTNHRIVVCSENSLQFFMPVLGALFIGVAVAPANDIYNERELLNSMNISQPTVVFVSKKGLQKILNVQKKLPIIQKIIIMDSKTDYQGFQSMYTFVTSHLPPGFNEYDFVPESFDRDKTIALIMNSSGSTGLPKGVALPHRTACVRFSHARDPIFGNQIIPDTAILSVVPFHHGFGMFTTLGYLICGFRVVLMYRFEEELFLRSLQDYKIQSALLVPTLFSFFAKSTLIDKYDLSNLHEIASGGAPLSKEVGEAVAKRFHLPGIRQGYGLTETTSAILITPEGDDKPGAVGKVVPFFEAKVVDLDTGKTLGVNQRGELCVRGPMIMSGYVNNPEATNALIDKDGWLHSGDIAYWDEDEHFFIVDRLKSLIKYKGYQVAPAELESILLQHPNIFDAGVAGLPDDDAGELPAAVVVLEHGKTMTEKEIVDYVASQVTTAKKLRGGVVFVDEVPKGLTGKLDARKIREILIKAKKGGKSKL
#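 Biochemical qHTS of compounds, final roughly 60 µM downward over six points, against 10 nM purified firefly luciferase using Km concentrations of substrates (10 uM D-luciferin, 10 uM ATP) in Tris acetate pH 7.5 buffer; luminescence output.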
# The depositor's hits bear a star; ? = inconclusive; / = no result shown; [ ] = another dose, or the depositor's remark. A selection: hits, their analogues and other compounds. The true share with any hit is near 9.3%. Calls follow the shape of the dose curve; as a rule, active = well fitted curve in the direction sought with a large enough effect; inconclusive = small, poorly fitted or top-dose-only effect, or another doubt; inactive = no such curve, though single readings can be large; an effect the other way counts as inactive or inconclusive. Potency is read from the fitted curve at half-maximal effect.
SMILES,SMN2 splice enh,NPC1 prom act,ELG1 DNA repair,ELG1 genotoxic,Rab9 prom act,FLuc modulator
c1ccc(P(c2ccccc2)c2ccccc2)cc1,4.1%,/,/,/,/,/
CC(=O)OC[C@]12C[C@H](OC(=O)CC(C)C)C(C)=C[C@H]1O[C@H]1[C@H](O)[C@@H](OC(C)=O)[C@@]2(C)[C@]12CO2,-80.4%,/,/,/,/,/
O=C1NC(=O)N(c2ccc(F)cc2)C(=O)/C1=C/c1ccsc1,8.6%,5.3%,8.9%,1.8%,-0.6%,19µM*
O=C1C2C3CCC(C3)C2C(=O)N1c1ccc(OS(=O)(=O)c2ccccc2)cc1 (configuration not stated),-27.2%,3.55µM*,?,?,1.12µM*,12µM*
CO[C@H]1[C@H](O)[C@H](O[C@@H]2[C@H](Oc3cccc4c(O)c5c(=O)oc6ccc(C)c7c(=O)oc(c34)c5c67)O[C@@H](C)[C@H](O)[C@H]2O)O[C@@H](C)[C@@H]1O,19.1%[9.22 µM],/,/,/,/,/
CCCOC(=O)c1cc2c(cn1)[nH]c1ccccc12,28.2µM*,/,/,/,/,/
Nc1ccc([N+](=O)[O-])cc1[N+](=O)[O-],-14.4%,/,/,/,/,/
[N-]=[N+]=NCC(=O)c1c[nH]c(=O)[nH]c1=O,-16.2%[9.22 µM],/,/,/,/,/
Oc1c(Cl)c(Cl)c(Cl)c(Cl)c1Cl (tested in a mixture with another compound),-16.2%[9.22 µM],/,/,/,/,/
CCCc1cc2c(n1Cc1ccco1)C(C)C1CN(C(=O)c3ccccc3)C(C)(C(=O)OC)C21 (configuration not stated),18.2%,/,/,/,/,/
COc1ccccc1N,-5.8%,/,/,/,/,/
COc1ccc(CCN2CCCC(CN(C)C(=O)c3cc(C)oc3C)C2)cc1 (configuration not stated),/,2.51µM*,?,18.3µM*,2.24µM*,13.5µM*
CN(C)C(=O)Oc1ccc(OCc2nc3ccccc3[nH]2)cc1,7.08µM*,?,?,?,0.447µM*,1.51µM*
COc1ccc(CNCCc2c(C)[nH]c3ccc(OC(F)(F)F)cc23)c(OC)c1,/,-24.8%,1.03µM*,-4.6%,-28.4%,-1.2%
Nc1ccc(N=Nc2ccccc2)cc1,25.4%,26.9%,?,?,?,?
CCN1C(=O)C(=C2C=C(C)OC(C)=C2)C(=O)N(CC)C1=S,8.5%,-3.6%,3.3%,3.7%,-1.1%,-2.8%
N#Cc1c(/N=C/C2C(=O)NC(=S)NC2=O)sc2c1CCCC2,3.3%,-0.7%,5.2%,2.1%,-15.3%,?
CCOC(=O)c1c(C)c(P(=S)(N2CCOCC2)N2CCOCC2)n(C)c1C,-12.7%,-5.7%,16.4µM*,-0.9%,-4.4%,-6.0%
O=C(c1cc2c(s1)-c1ccccc1OC2)N1CCC2(CC1)OCCO2,5.62µM*,?,?,?,0.891µM*,6.75µM*
O=C1Nc2ccccc2/C1=C/c1nc2ccccc2c(=O)n1-c1ccc(O)cc1,/,-2.9%,18.3µM*,-6.3%,-13.9%,-3.7%
COc1ccc2[nH]cc(CCN=C(NC(=O)c3ccccc3OC)Nc3nc(C)cc(C)n3)c2c1,?,/,/,/,/,-9.4%
Cc1cc(C(=O)N=Nc2c(O)n(C)c3ccccc23)c(C)o1,7.08µM*,2.51µM*,?,7.31µM*,3.55µM*,2.69µM*
O=c1[nH]c(=O)n(-c2ccc(F)cc2)c(O)c1/C=C1\C=Nc2ccccc21,/,1.1%,-9.9%,-0.8%,-4.1%,5.9%
CCOc1ccc(C(=O)N2CCC(c3noc(-c4ccc(S(=O)(=O)N5CCCC5)cc4)n3)CC2)cc1,-54.2%,/,/,/,/,0.7%
CN(CC(=O)N[C@H](CO)Cc1ccccc1)C(=O)[C@H](CCS(C)=O)NC(=O)[C@@H](N)Cc1ccc(O)cc1 (some centres not stated),10.6%,/,/,/,/,/
SMILES,SMN2 splice enh,NPC1 prom act,ELG1 DNA repair,ELG1 genotoxic,Rab9 prom act,FLuc modulator
O=c1c(O)c(-c2ccc(O)c(O)c2)oc2c(O)c(O)cc(O)c12,4.9%,/,/,/,/,/
COc1ccc2nc(N3CCN(C(=O)CS(=O)(=O)c4ccc(C)cc4)CC3)sc2c1,/,/,/,/,/,4.78µM*
C[C@@H]1C[C@H]2OC(=O)C3(CO3)[C@H]2[C@H](O)[C@]2(C)C(=O)C3OC3[C@@H]12 (some centres not stated),/,-20.8%,?,1.3%,-15.0%,0.7%
CC(=O)n1cc(C=C2C(=O)NC(=O)NC2=O)c2ccccc21,/,-2.8%,?,0.7%[9.26 µM],0.9%,15.1µM*
COC(=O)c1ccc(-c2nc(-c3ccc(Br)o3)no2)cc1,11.7%,3.16µM*,?,?,3.98µM*,1.69µM*
Cc1ccc(CNC(=O)c2ccccc2NC(=O)c2nsc3ccccc23)cc1,/,/,/,/,/,16.9µM*
O=C1NC(=O)C(=Cc2ccc(-c3cc(Cl)ccc3[N+](=O)[O-])o2)C(=O)N1,-7.5%,-4.2%,6.1%,14.6%,-0.9%,15.1µM*
Cc1cc(C=C2C(=O)NC(=O)NC2=O)c(C)n1-c1ccc2c(c1)OCO2,-19.2%,-1.9%,15.0%,0.8%,-2.7%,2.69µM*
BrCC1C[n+]2c(SCc3ccccc3)nc3sc4c(c3c2O1)CCCC4 (configuration not stated),/,4.5%,0.0%,?,0.3%,?
COc1ccccc1N=Nc1ccc(N)c(C)c1,/,26.3%,?,?,11.5%[1.84 µM],15.1µM*
Nc1c(C(=O)Nc2ccc(F)c(Cl)c2)sc2nc3c(cc12)N1CCC3CC1,-44.6%,/,/,/,/,8.49µM*
Cc1c(C(=O)N2CCOCC2)sc2nc(-c3ccccc3)cn12,?,3.98µM*,?,?,2.51µM*,16.9µM*
O=C1NC(=O)C(=Cc2ccsc2)C(=O)N1,/,-7.6%,-0.3%,0.3%,-8.8%,?
N#Cc1c(/N=C/c2ccc(O)cc2O)sc2c1C1CCN2CC1,-13.7%[1.84 µM],-3.9%,?,7.8%,3.7%,6.01µM*
CC(Cc1ccccc1)NC(=O)NC(C)Cc1ccccc1 (configuration not stated),/,?,?,11.6µM*,2.82µM*,13.5µM*
CC1(C)C(=O)[C@@H]2OC2[C@@]2(C)C1CC(O)[C@]1(C)C2CC[C@@]2(C)C(c3ccoc3)OC(=O)C3OC312 (some centres not stated),-5.8%,/,/,/,/,/
Cc1ccc(O)cc1C,0.9%,/,/,/,/,/
c1cncc(CNc2cc(-c3ccc4c(c3)OCO4)ncn2)c1,10µM*,/,/,/,/,/
CCN(CC)c1ccc(N=Cc2c(O)n(-c3ccccc3C)c(=O)[nH]c2=O)cc1,-0.2%,-0.3%,-0.5%,2.7%,-1.5%,?
COc1cc2c(cc1OC)[C@]13CC[N@+]4(C)CC5=CCO[C@H]6CC(=O)N2[C@@H]1C6[C@@H]5C[C@]34O (some centres not stated),-1.8%[9.22 µM],/,/,/,/,/

# Assay outcomes from PubChem.
